Results taken from PubChem BioAssay AID1981 (Southern Research Specialized Biocontainment Screening …, 2009).
The campaign covered roughly 2,200 compounds. About 480 (22%) were called active. A selection follows. Measured potencies and affinities stand elsewhere. Unmarked numbers belong to inactive results. No rule for the calls is given here.

Assay: S. Typhimurium GFP fluorescence dose response in modified counterscreen for PhoP regulon inhibitor project (AID 1981);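 also: 0% = induced DMSO wells and 100% = uninduced wells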
Conditions: 4 h; series mostly up to 150 µM; inhibition: at the top concentration

Compared with `O=C(CCn1nnc(-c2cccs2)n1)NCc1ccccc1Cl`, `O=C(CSc1nnnn1-c1ccccc1)CC(=O)Nc1ccc(Cl)cc1` is higher in “inhibition” value: -14.8% for the first, 5.16% for the second.

Compared with `Cc1ccc(CCNC(=O)C2CCCN(S(=O)(=O)c3c(C)noc3C)C2)cc1` (centres undefined), `Cc1ccc(NC(=O)CO/N=C(\N)c2nonc2N)cc1` is lower in “inhibition” value: 4.87% for the first, -2.61% for the second.

First: CC(C)Cn1c(-c2ccccc2)nc2ccccc2c1=O
Second: COc1ccccc1N1CCN(c2ccc(-c3ccccc3)nn2)CC1
The “inhibition” value of the first is lower: -3.38% for the first, 1.73% for the second.

First: COc1ccc(Cl)cc1C(=O)CSc1nc(N)cc(N)n1
Second: COc1ccccc1-c1cc(C(=O)Nc2cc(C)nn2-c2ccccc2)no1
The “inhibition” value of the first is lower: -5.16% for the first, 2.48% for the second.

First: COc1ccc(-c2c/c(=N\c3nc(-c4ccccc4)c(C)s3)c3ccccc3o2)cc1O
Second: Cc1cccc(C=Nc2ccc3c(c2)oc2ccccc23)c1O
The “inhibition” value of the first is lower: 6.27% for the first, 18.6% for the second.

Compared with `Cc1ccccc1OCC(=O)N/N=C/c1ccco1`, `O=C(N/N=C/c1ccc(F)cc1)c1cc(-c2ccco2)nc2ccccc12` is higher in “inhibition” value: -1.78% for the first, 3.68% for the second.

Compared with `COC(=O)c1ccc(NC(=S)Nc2ccc3ccccc3c2)cc1`, `S=C(Nc1ccccc1)Nc1nc2ccccc2n1CCOc1ccc(Cl)cc1` is lower in “inhibition” value: 19.2% for the first, -3.75% for the second.

First: Cn1ccnc1SCC(=O)Nc1sccc1C#N
Second: Cc1nnc(NC(=O)CSc2ncnc3scc(-c4ccccc4)c23)s1
The “inhibition” value of the first is higher: -14% for the first, -16.3% for the second.

Compared with `NC1=NC2=C(CCCC2)C2(CCCCC2)S1`, `CCCCn1c(O)c(C(CC)=Nc2ccc3c(c2)CCC3)c(=O)[nH]c1=O` is lower in “inhibition” value: 3.33% for the first, 0.23% for the second.

First: CC(C)c1ccc(O)c(NC(=O)c2cncc(Br)c2)c1
Second: Cc1cc(C(=O)N/N=C/c2cccc([N+](=O)[O-])c2O)n[nH]1
The “inhibition” value of the first is lower: -16.4% for the first, 7.6% for the second.

Compared with `Cc1ccccc1Nc1nnc(SCC(=O)NC2CCCc3ccccc32)s1` (centres undefined), `Cc1cccc(C)c1NC(=O)CSc1nnc(NC(=O)CN2CCOCC2)s1` is lower in “inhibition” value: -4.71% for the first, -11.3% for the second.

Compared with `Cc1[nH]nc2c1C(c1cc(Br)cs1)C(C#N)=C(N)O2` (centres undefined), `Cc1ccc(-c2cc(-c3ccc(Cl)cc3)c(C#N)c(N)n2)o1` is lower in “inhibition” value: 16.8% for the first, 5.31% for the second.

Going from `CCCOc1ccc(Cn2cnc3ccccc32)cc1` to `Clc1ccc(OCCn2cnc3ccccc32)cc1`, the “inhibition” value falls from 5.83% to -5.15%.

Going from `O=C(OCC1COc2ccccc2O1)c1ccccc1F` (centres undefined) to `O=C(OCC(=O)c1ccccc1Cl)c1cnccn1`, the “inhibition” value rises from -13.2% to -6.74%.

Going from `CN(C)CCOC(=O)Cc1ccc(Cl)cc1` to `CC(=O)N(Cc1ccc(Cl)cc1)c1cnccn1`, the “inhibition” value falls from 7.74% to -9.06%.

Going from `C/C(Nc1ccc(F)cc1)=C(/C#N)C(N)=O` to `CC(=O)c1cccc(NC(=O)NCc2ccco2)c1`, the “inhibition” value falls from 0.93% to -11.1%.

First: Cc1ccc2c(c1)cc(CN(Cc1ccc3c(c1)OCO3)C(=O)c1cnccn1)c1nnnn12
Second: Cc1cc(C(=O)N/N=C/C=C/c2ccc3c(c2)OCO3)n[nH]1
The “inhibition” value of the first is lower: -3.22% for the first, 4.59% for the second.

Going from `O=C(CSc1nnc2c(Cl)cc(Cl)cn12)NC1CCS(=O)(=O)C1` (centres undefined) to `Cc1cccc(C)c1NC(=O)CCCSc1nnc(-c2ccc(Cl)cc2)n1-c1ccccc1`, the “inhibition” value rises from -19.5% to -18.7%.

Compared with `COc1ccc(/C=C2\CN(Cc3ccccc3)C/C(=C\c3ccc(OC)cc3)C2=O)cc1`, `COc1ccc(OCCSc2nnc3sc4ccccc4n23)cc1` is lower in “inhibition” value: 17.4% for the first, -6.36% for the second.

Compared with `O=C(N/N=C/c1cccn1-c1ccc([N+](=O)[O-])cc1)C(O)c1ccccc1` (centres undefined), `COc1ccccc1OCc1ccc(C(=O)N2CCN(C(=O)c3ccco3)CC2)cc1` is lower in “inhibition” value: -2.51% for the first, -17.6% for the second.

First: CN(C)C(=O)c1cn(N(C)c2ncc(C(F)(F)F)cc2Cl)c(=O)c2ccccc12
Second: Cc1[nH]c2ccccc2c1C(O)CN1CCN(c2cccc(C(F)(F)F)c2)CC1 (centres undefined)
The “inhibition” value of the first is lower: -5.53% for the first, 5.87% for the second.

Compared with `Nc1nc(-c2ccc(Br)cc2)cs1`, `Cc1ccc(-n2nc(-c3ccc(N)cc3)cc2N)cc1` is higher in “inhibition” value: -2.12% for the first, 23.2% for the second.

Compared with `COc1ccc(-c2cc(N3CCCC3)n3ncnc3n2)cc1`, `Cc1ccc(OCc2nc3ccccc3[nH]2)cc1` is lower in “inhibition” value: 9.78% for the first, 7.62% for the second.

First: Cc1ccccc1NC(=S)N(CCCN1CCOCC1)Cc1ccccn1
Second: O=C(c1cc2ncc(Br)cn2n1)N1CCOCC1
The “inhibition” value of the first is lower: -7.4% for the first, -3.14% for the second.

Going from `O=c1[nH]c2ccccc2n1C1=CCCC1` to `O=c1c(Br)c(Br)cnn1-c1ccccc1`, the “inhibition” value rises from 1.35% to 15.4%.

Going from `CCn1c(Cc2c(C)[nH]c3ccccc23)n[nH]c1=S` to `COC(=O)Cn1c(C)nc2ccccc21`, the “inhibition” value rises from -20.2% to 3.63%.

First: CC(=O)Oc1c2occc2cc2ccc(=O)oc12
Second: COc1cc(C2Nc3cccc4cccc(c34)N2)cc(OC)c1OC(C)=O
The “inhibition” value of the first is higher: 11.7% for the first, -4.57% for the second.

Going from `O=C(NCCNS(=O)(=O)c1cccc(C(F)(F)F)c1)c1cc(OCC(F)(F)F)ccc1OCC(F)(F)F` to `COc1ccc(C(=O)C(CO)Oc2ccccc2OC)cc1OC` (centres undefined), the “inhibition” value falls from 3.69% to -1.18%.

First: CCCOC(=O)C(C)n1cnc2sc(C)c(C)c2c1=O (centres undefined)
Second: CCOC(=O)CCC(NC(=O)c1ccc(NCN2C(=O)CCC2=O)cc1)C(=O)OCC (centres undefined)
The “inhibition” value of the first is higher: -1.62% for the first, -13.2% for the second.

In the case of `CC(=O)c1c(C)nc(-c2ccc(Cl)cc2)nc1N=CN(C)C`, the “inhibition” value was 8.78%.
